From the OligoGym collection

Each sequence was assayed against ATP10B (assay: pooled miR-30 sensor sort-seq; sequence = guide strand). Settings: shRNA.
Note: reference of the scale not given here.

| Sequence | sensor-assay potency score (higher = more potent) |
| --- | --- |
| TTCTTGGTGAGAATACTCGCTG | -0.605 |
| TAAGGTGAGTTGATTCTCCAGA | 0.552 |
| TCGCTTAGCATTTTCTTGGTGA | 0.0526 |
| TTGGTGTAGACAACAATCTCGC | -0.19 |
| TAACATGGTGATTTCTCTGTGG | 0.162 |
| TTTATCTGGAGTTACATCTTTT | -0.334 |
| TTTGTCTCTCCATCCAAGCTGG | -0.607 |
| TTTATTGCTTTATCAAAGCGGT | -0.352 |
| TTTGAGATTAGAGACTTCCCAC | 0.383 |
| TTGAAGAATATCATCTGCCAGT | -0.482 |
| TTGACTATCATACTCTTCTGGA | 0.0435 |

These sequences were tested against ATP13A3 in the same assay as above. Settings: shRNA.

| Sequence | sensor-assay potency score (higher = more potent) |
| --- | --- |
| TTGACATGATCCATTCTCCTTA | -0.0274 |
| TAGACATAGATTTTGGACTTGA | -0.0415 |
| TTCATCAGTAGTCCTCAGCAGC | -0.704 |
| TTCGGTTTCATTGTCTACGTGT | 0.717 |
| TAGATTTTGGACTTGAAACTGG | -0.128 |
| TTCTTCAGTTGCTTCTTCCAGA | -0.0869 |
| TAAAGCTTTAGCTTCTGTGGTT | -0.122 |
| TTGACGTACAAGAAACACCTTC | 0.452 |
| TATAACACTGAACAGCTGGAAA | -0.978 |
| TTAATTGCAGCTCTGACACAGG | 0.0379 |

These sequences were tested against ATP2B3 in the same assay as above. Settings: shRNA.

| Sequence | sensor-assay potency score (higher = more potent) |
| --- | --- |
| TTGACTGCTTCTGCTCAGGGGT | -0.897 |
| TTGCTGTTCAAGATGTTGGTGC | 0.726 |
| TTGGCTTCTTTTGAACTCTTGG | 0.325 |
| TTGTAAAGCTTGTCTTCCGGGA | -0.394 |
| TTTGTAAAGCTTGTCTTCCGGG | -0.371 |
| TTTGCTTTTAATATCTATTGGC | 0.393 |
| TTTTTTTGCATGAAGATGCTGA | 0.145 |
| TATTGTACATAGACCGGCGTGC | 0.677 |
| TTGATCAGAAACTCGGGCGTGG | 0.126 |
| TTGACCAGAAAGATATTCTTGC | 0.31 |
| AAAACAACTACAACCTTGCTAC | -0.0751 |
| TAAAACATATTTATGAACTGAA | -0.383 |
| TGAAACTGCAGGAACTTGGAGA | 0.195 |
| TTAAACAAGGACATCAGGGAAC | -0.472 |
| TTTATGAACTGAACACAGTTGA | 0.503 |
| TTTCTTGACAGAGTAAGCTAAG | -0.513 |
| TTCCTCACCATGTCGTCCCGGT | -0.00689 |
| TTGAAGAACACAAAGACCCTCA | 0.724 |
| TTGTCGGTGGGAGACGACCGGG | -1.43 |
